Screens deposited in PubChem BioAssay by Broad Institute.
Shown is part of a subset that was picked to be rich in hits.
miR-122 inh: activators of miR-122 sensor in Huh7 cells | activation, % at 12.5 µM | Huh7 psiCHECK-miR122 Renilla luciferase sensor, 48 h | AID 623901 | hit rate 0.14% among 340,000;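 active = mean activation of 30% or more, with every replicate also reaching 30%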;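 note: higher luciferase signal means stronger suppression of miR-122 activity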
Numbers stand for hits; 0 = inactive.

SMILES	miR-122 inh
C[C@H](O)C#Cc1ccc2c(c1)O[C@@H](CN(C)C(=O)c1ccncc1)[C@@H](C)CN([C@@H](C)CO)S2(=O)=O	0
C[C@H](CO)N1C[C@H](C)[C@H](CN(C)C(=O)c2ccccc2F)Oc2ncc(-c3ccncc3)cc2C1=O	0
Cc1ccc(S(=O)(=O)N(C)C[C@@H]2Oc3cc(C#CC4CCCC4)ccc3S(=O)(=O)N([C@H](C)CO)C[C@@H]2C)cc1	0
C[C@@H]1CN([C@@H](C)CO)S(=O)(=O)c2ccc(C#Cc3ccccc3F)cc2O[C@@H]1CN(C)C(=O)Cc1ccncc1	57
CNC(=O)C[C@@H]1CC[C@@H]2[C@@H](COc3ccc(NC(=O)c4ccccc4F)cc3C(=O)N2C)O1	53.3
O=C(Nc1ccc(N2CCOCC2)c(S(=O)(=O)Nc2cc(Cl)ccc2Cl)c1)c1cccnc1	0
C[C@H](CO)N1C[C@H](C)[C@H](CN(C)C(=O)C2CC2)Oc2cc(-c3ccc(C#N)cc3)ccc2S1(=O)=O	0
C[C@H]1CN([C@@H](C)CO)C(=O)c2cc(C3=CCCC3)cnc2O[C@@H]1CN(C)C(=O)C1CCCCC1	0
Cc1ccc(-c2cnc3c(c2)C(=O)N([C@@H](C)CO)C[C@H](C)[C@@H](CN(C)C(=O)Cc2cccnc2)O3)cc1	0
CC(C(=O)OCC(=O)Nc1ncc(Cl)cc1Cl)N1C(=O)c2ccccc2C1=O (stereo not given)	35.7
C[C@@H]1CN([C@H](C)CO)C(=O)c2cc(-c3cncnc3)cnc2O[C@H]1CN(C)Cc1ccccc1	0
Cc1ccccc1-c1ccc2c(c1)O[C@H](CN(C)C(=O)Nc1ccccc1)[C@@H](C)CN([C@H](C)CO)S2(=O)=O	0
C[C@@H]1CN([C@@H](C)CO)C(=O)c2cc(C#CCc3ccccc3)cnc2O[C@@H]1CN(C)Cc1cccc(C(=O)O)c1	0
CCC(=O)Nc1ccc2c(c1)OC[C@H](C)N(C(=O)c1ccccn1)C[C@H](C)[C@@H](OC)CN(C)C2=O	0
COc1ccccc1S(=O)(=O)N(C)C[C@@H]1Oc2cc(/C=C/c3ccccc3)ccc2S(=O)(=O)N([C@H](C)CO)C[C@H]1C	0
CN1C(=O)c2cc(NC(=O)Cc3ccccc3)ccc2OC[C@@H]2O[C@H](CC(=O)NCc3ccc(Cl)cc3)CC[C@@H]21	0
C[C@@H]1CN([C@H](C)CO)S(=O)(=O)c2ccc(C#CCN(C)C)cc2O[C@H]1CN(C)CC1CCCC1	0
CO[C@@H]1CN(C)C(=O)c2cc(NC(=O)NC(C)C)ccc2OC[C@H](C)N(C(=O)NC(C)C)C[C@H]1C	0
C[C@H]1CN([C@@H](C)CO)S(=O)(=O)c2ccc(-c3ccc(C#N)cc3)cc2O[C@H]1CN(C)C(=O)C1CC1	0
CNC[C@@H]1Oc2cc(C#Cc3cccc(OC)c3)ccc2S(=O)(=O)N([C@@H](C)CO)C[C@@H]1C	48.7
COc1ccc(-c2cnc3c(c2)C(=O)N([C@H](C)CO)C[C@@H](C)[C@@H](CN(C)C(=O)C2CCOCC2)O3)cc1	0
CCCCOc1ccc(S(=O)(=O)Nc2ccc(NC(C)=O)cc2)cc1	0
CN1C(=O)c2cc(NC(=O)c3ccc(C(F)(F)F)cc3)ccc2OC[C@H]2O[C@H](CC(=O)NCc3ccc4c(c3)OCO4)CC[C@H]21	33.3
COc1ccc(-c2cnc3c(c2)C(=O)N([C@H](C)CO)C[C@H](C)[C@@H](CN(C)C(=O)Cc2ccccc2)O3)cc1	0
COCC#Cc1ccc2c(c1)O[C@@H](CN(C)C(=O)C1CCCCC1)[C@H](C)CN([C@H](C)CO)S2(=O)=O	0
SMILES	miR-122 inh
CC(C)C#Cc1ccc2c(c1)O[C@H](CN(C)C(=O)NC(C)C)[C@@H](C)CN([C@H](C)CO)S2(=O)=O	0
CCC(=O)N(C)C[C@H]1Oc2cc(-c3cccnc3)ccc2S(=O)(=O)N([C@@H](C)CO)C[C@H]1C	0
CCC(=O)N(C)C[C@H]1Oc2ncc(C#Cc3ccc(OC)cc3)cc2C(=O)N([C@H](C)CO)C[C@H]1C	0
Cc1nn(C)cc1NC(=O)C[C@@H]1CC[C@@H]2[C@@H](COc3ccc(NC(=O)Nc4cccc(Cl)c4)cc3C(=O)N2C)O1	48
C[C@@H]1CN([C@@H](C)CO)C(=O)c2cc(/C=C/c3ccccc3)cnc2O[C@@H]1CN(C)C(=O)Nc1ccccc1F	0
Cc1cc(NS(=O)(=O)c2ccc(NC(=O)C(CC(C)C)N3C(=O)c4ccccc4C3=O)cc2)nc(C)n1 (stereo not given)	35
COCC(=O)N(C)C[C@H]1Oc2cc(-c3ccccc3)ccc2S(=O)(=O)N([C@@H](C)CO)C[C@@H]1C	0
CCNC(=O)Nc1ccc2c(c1)C(=O)N(C)[C@H]1CC[C@H](CC(=O)Nc3ccccc3F)O[C@@H]1CO2	53
CCCC(=O)Nc1ccc2c(c1)C(=O)N(C)C[C@H](OC)[C@H](C)CN(CCC)[C@H](C)CO2	0
Cc1noc(C)c1S(=O)(=O)N(C)C[C@@H]1Oc2c(NC(=O)C3CCOCC3)cccc2C(=O)N([C@@H](C)CO)C[C@@H]1C	0
C[C@@H]1CN([C@@H](C)CO)C(=O)c2cc(Br)cnc2O[C@@H]1CN(C)C(=O)c1cccnc1	0
CO[C@@H]1CN(C)C(=O)c2ccc(NC(=O)c3ccccc3)cc2OC[C@H](C)N(C)C[C@@H]1C	0
C[C@H](CO)N1C[C@H](C)[C@@H](CN(C)S(=O)(=O)c2ccccc2F)Oc2cc(C#Cc3ccccc3)ccc2S1(=O)=O	0
CCCN(C)C[C@@H]1Oc2cc(C#CC(C)C)ccc2S(=O)(=O)N([C@@H](C)CO)C[C@H]1C	0
CC(C)C#Cc1cnc2c(c1)C(=O)N([C@H](C)CO)C[C@@H](C)[C@H](CN(C)C(=O)c1ccccc1)O2	0
COC(=O)C[C@@H]1CC[C@@H]2[C@@H](COc3ccc(NC(=O)Nc4cccc(C#N)c4)cc3C(=O)N2C)O1	47.8
C[C@@H]1CN([C@@H](C)CO)C(=O)c2cc(C3=CCCCC3)cnc2O[C@H]1CN(C)Cc1cccc(F)c1	0
C[C@H]1CN([C@@H](C)CO)C(=O)Cc2cc(NS(=O)(=O)c3ccc(F)cc3)ccc2O[C@H]1CN(C)Cc1ccc(C(=O)Nc2ccccc2N)cc1	0
CCNC(=O)C[C@@H]1CC[C@@H]2[C@@H](COc3ccc(NC(=O)c4ccccc4)cc3C(=O)N2C)O1	42
CC(=O)NC(c1ccc(C)cc1)c1cc(Cl)c2cccnc2c1O (stereo not given)	30.8
C[C@@H]1CN([C@H](C)CO)C(=O)c2cc(/C=C/c3ccccc3)cnc2O[C@H]1CN(C)C(=O)c1cccnc1	0
Cc1cc(C(=O)Nc2cccc3c2O[C@@H](CN(C)CC2CCCCC2)[C@@H](C)CN([C@H](C)CO)C3=O)n(C)n1	0
C[C@H](CO)N1C[C@H](C)[C@H](CN(C)C(=O)c2cccnc2)Oc2ncc(/C=C/c3ccccc3)cc2C1=O	0
COCC#Cc1ccc2c(c1)O[C@@H](CN(C)Cc1cncnc1)[C@H](C)CN([C@H](C)CO)S2(=O)=O	0
CCN(CC)CCNc1nc(-c2ccccc2)nnc1C(F)(F)F	44
SMILES	miR-122 inh
CC(C)CC#Cc1cnc2c(c1)C(=O)N([C@H](C)CO)C[C@@H](C)[C@H](CN(C)C(=O)Nc1ccccc1F)O2	0
CC(=O)N(C)C[C@H]1Oc2cc(C#Cc3ccc(F)cc3)ccc2S(=O)(=O)N([C@H](C)CO)C[C@H]1C	37.1
COc1ccc(S(=O)(=O)Nc2cccc3c2O[C@@H](CN(C)Cc2ccc(C(F)(F)F)cc2)[C@H](C)CN([C@H](C)CO)C3=O)cc1	0
CC(=O)N(C)C[C@@H]1Oc2cc(C#C[C@@H](C)O)ccc2S(=O)(=O)N([C@@H](C)CO)C[C@H]1C	0
Cc1cc(C(=O)Nc2ccc3c(c2)C(=O)N(C)[C@@H]2CC[C@@H](CC(=O)N[C@H](C)c4ccccc4)O[C@H]2CO3)no1	33
COc1ccc2[nH]c3c4c(ccc3c2c1)C(=O)C=CC4=O	42
CC(C)CC#Cc1cnc2c(c1)C(=O)N([C@@H](C)CO)C[C@@H](C)[C@@H](CN(C)CC1CCOCC1)O2	0
